MsrA inh: inhibitors of bovine MsrA | purified bovine MsrA, absorbance read-out | inhibition, % at 15.5 µM | 360,000 compounds, 0.75% hits | AID 651718; in the data active = inhibition above about 4.5%
bovine MsrA act: activators of bovine methionine sulfoxide reductase A | purified bovine MsrA, absorbance read-out | activation, % at 10.6 µM | 360,000 compounds, 0.3% hits | AID 602163; in the data active = activation above about 7.5%
PKA-R1A act: activators of PKA-R1A complex; P00514+P68181; PKA-R1A dissociation, Cy5-IP20 fluorescence polarization; scaled: DMSO 0%, 113 µM cGMP 100%; activation, % at 11.4 µM; 340,000 compounds, 0.083% hits; AID 504707;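 active = percent activation above the mean of all tested compounds plus 3 SD, cut at about 19% in these data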;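 also: higher means more PKAc released from R1A so a rise in polarization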
PKA-R2B act: activates the human PKA-R2B holoenzyme complex. PKA-R2B holoenzyme dissociation, Cy5-IP20 fluorescence polarization; R2B truncated from residue 108, S112A mutant; 0% DMSO only, 100% 113 µM cGMP. activation, % at 11.4 µM. 340,000 compounds, 0.079% hits;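 active = activation above a cutoff set at the mean over all compounds plus 3 SD, cut at about 18% in these data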;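 also: higher means more holoenzyme dissociation and a rise in polarization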
Target sequence (P31323 whole entry, looked up, other chains not shown, the tested form may be a part): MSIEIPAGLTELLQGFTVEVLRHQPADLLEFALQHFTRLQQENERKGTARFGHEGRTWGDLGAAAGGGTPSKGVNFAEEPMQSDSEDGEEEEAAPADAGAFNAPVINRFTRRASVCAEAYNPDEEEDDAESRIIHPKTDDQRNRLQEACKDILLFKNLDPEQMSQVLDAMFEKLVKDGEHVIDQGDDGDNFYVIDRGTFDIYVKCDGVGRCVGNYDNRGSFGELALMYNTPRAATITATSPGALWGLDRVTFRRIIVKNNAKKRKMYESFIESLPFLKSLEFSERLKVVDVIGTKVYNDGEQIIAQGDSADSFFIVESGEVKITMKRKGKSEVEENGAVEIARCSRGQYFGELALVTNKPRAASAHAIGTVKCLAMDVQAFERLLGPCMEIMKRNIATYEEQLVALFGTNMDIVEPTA
MsrA act confirm: bovine methionine sulfoxide reductase A activation confirmed | activation, % at 10.6 µM | shares compounds with bovine MsrA act | purified bovine MsrA, absorbance read-out | 1,000 compounds, 12% hits; in the data active = activation above about 4%;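 also: enzyme coupled to thioredoxin and thioredoxin reductase with NADPH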
Of the large screens only hits and unclear results are named; the others gave an inactive call (follow-up assays come after a bar, where shown). Only some compounds are listed: those with a hit (about 1.1% of all), similar ones and a draw of the others.

O=C(CCN1C(=O)c2ccccc2S1(=O)=O)Nc1ccc(F)c(F)c1F	none
CCOC(=O)C(C)Oc1cccc2c(=O)n(CC(=O)Nc3cccc(OC)c3)ccc12 (centres undefined)	bovine MsrA act 8.4 | MsrA act confirm inactive
O=C(NN=Cc1ccc(F)cc1)C1CC1	none
O=C(NCc1ccc(F)cc1)c1cc2ccccc2o1	bovine MsrA act 9.6 | MsrA act confirm inactive
COc1ccc(C(=O)NC(=S)Nc2ccc(S(=O)(=O)Nc3cc(C)on3)cc2)cc1OC	bovine MsrA act 8.2 | MsrA act confirm inactive
COc1ccccc1CNC(=O)C(=O)NCC1CCCO1 (centres undefined)	none
CC(=O)c1c(C)nc(C)nc1NC(=O)Cc1ccccc1	none
O=C(COc1ccccc1)N/N=C/c1sc(=O)n(Cc2cccc(C(=O)O)c2)c1Cl	none
CCCN(C)C1CN(Cc2cn(Cc3cccc(C(F)(F)F)c3)nn2)S(=O)(=O)C1 (centres undefined)	none (no result: PKA-R1A act, PKA-R2B act)
Cc1cccc(OC(=O)n2c(=S)oc3cc(Cl)ccc32)c1	bovine MsrA act 9.8 | MsrA act confirm inactive
CC1CCN(C(=O)c2ccc3c(c2NCCO)C(=O)c2ccccc2C3=O)CC1	none
CSc1oc(-c2ccccc2)nc1S(=O)(=O)c1ccc(C)cc1	bovine MsrA act 8.0 | MsrA act confirm inactive
COc1ccc(/C=C/C(=O)Nc2cc(C)on2)cc1	none
O=C(N[C@@H](Cc1cccnc1)C(=O)N1CCC[C@H]1C(=O)NC1CCCC1)c1ccc(Cl)c(Cl)c1	none (no result: bovine MsrA act, PKA-R1A act, PKA-R2B act)
CC(C)NS(=O)(=O)c1ccc(NC(=O)C(C)Oc2ccc(C(=O)c3ccccc3)cc2)cc1 (centres undefined)	bovine MsrA act 8.5 | MsrA act confirm inactive
c1cncc(Oc2ccc(NCCc3c[nH]c4ccccc34)cc2)c1	none (no result: bovine MsrA act, PKA-R1A act, PKA-R2B act)
CN(C)CCNC(=O)c1cccc(-c2cnc3c(NC=O)cc(-c4cc(F)c(F)c(F)c4)cn23)c1	bovine MsrA act 8.0 (no result: PKA-R1A act, PKA-R2B act) | MsrA act confirm inactive
CCN(CC)c1cc(C)c(C#N)c2nc3ccccc3n12	none
CCCN1CCCCC(NC(=O)c2ccc(C)cc2C)C1=O (centres undefined)	none (no result: bovine MsrA act, PKA-R1A act, PKA-R2B act)
COc1ccccc1Cc1c(-c2ccc(Cl)cc2)nc2ccc(C)cn12	none (no result: bovine MsrA act, PKA-R1A act, PKA-R2B act)
COc1ccc(CN(C(=O)c2ccco2)c2ccc(C)cc2)cc1OC	bovine MsrA act 7.9 | MsrA act confirm inactive
CC(C)CCN1CC(C(=O)NC(C)C)CC1=O (centres undefined)	bovine MsrA act 11 | MsrA act confirm inactive
O=C(NCc1nnnn1-c1ccc(F)cc1)C1CC(=O)N(c2ccc(F)cc2)C1 (centres undefined)	none
S=c1[nH]cnc2sc(-c3ccccc3)cc12	bovine MsrA act 8.2 | MsrA act confirm inactive
O=C(NCC1COc2ccccc2O1)C1CCC(CNc2c(N3CCCCC3)c(=O)c2=O)CC1 (centres undefined)	bovine MsrA act 8.9 | MsrA act confirm inactive
COC(=O)Cc1[nH]nc2c1C(c1c[nH]c3ccccc13)C(C#N)=C(N)O2 (centres undefined)	bovine MsrA act 12 | MsrA act confirm inactive
O=C(Cn1[nH]c(=O)c2ccccc2c1=O)OCC(=O)c1ccc(Br)cc1	none
CC1(C)NC(=O)N(c2ccccc2Cl)C1(C)NO (centres undefined)	bovine MsrA act 11 | MsrA act confirm inactive
Cc1c(NC(=O)N2CCCCCC2)c(=O)n(-c2ccccc2)n1C	bovine MsrA act 8.4 | MsrA act confirm inactive
CCOC(=O)c1ccc(N=Nc2c(C)[nH]n(-c3ccccc3)c2=O)cc1	none
O=C(NC1CC1)c1ccccc1	none
CC1=C(C(=O)OC2CCCCCCC2)C(c2cccc(O)c2)NC(=O)N1 (centres undefined)	bovine MsrA act 8.9 | MsrA act confirm inactive
CC1CC(C)CN(CCCNC(=O)CCNC(=O)Cn2ccc3ccccc3c2=O)C1 (centres undefined)	bovine MsrA act 7.7 | MsrA act confirm inactive
O=C(NNC(=S)NC(=O)c1ccccc1)c1cccc([N+](=O)[O-])c1	none
CCOC(=O)c1cc(NC(=O)c2ccc(Cl)cc2)c(=O)n2c1oc1ccc(Cl)cc12	none
CCN(CC)S(=O)(=O)c1ccc(NC(=O)CNC2CCCCC2)cc1	bovine MsrA act 8.4 | MsrA act confirm inactive
COc1ccc(Nc2nc3c(C)cccc3cc2C#N)cc1	none
Cn1c2ccccc2c(=O)c2ccc(-c3ccc4c(c3)OCO4)cc21	none
O=C(Nc1ccc2c(c1)OCCO2)Nc1ccc2c(c1)OCO2	none
CC(C)Cc1c(O)nc(SCC(=O)N2CCCCCC2)[nH]c1=O	bovine MsrA act 22 | MsrA act confirm inactive
CC(=O)Nc1ccc(NC(=O)CC(C)n2ccnc2)cc1 (centres undefined)	bovine MsrA act 8.5 | MsrA act confirm inactive
CSC1=C(C#N)C(=O)NC(c2ccccc2O)S1 (centres undefined)	none
CN(C)CCNC(=O)c1cccc(-c2cnc3c(NC=O)cc(-c4ccc(S(C)(=O)=O)cc4)cn23)c1	bovine MsrA act 8.0 (no result: PKA-R1A act, PKA-R2B act) | MsrA act confirm inactive
Cc1nc(SCC(=O)Nc2cc(C(N)=O)cc(C(N)=O)c2)c2c(C)c(C)sc2n1	none
COC(=O)c1[nH]c2c(c1C)C(=O)CC(c1cc(OC)ccc1OC)C2 (centres undefined)	bovine MsrA act 9.9 | MsrA act confirm inactive
COc1cccc(C(=O)N[C@H](C(=O)N2CCC[C@H]2C(=O)NCCc2ccccc2Cl)C(C)C)c1	none (no result: bovine MsrA act, PKA-R1A act, PKA-R2B act)
CC1CCCC(NC(=O)Nc2cccs2)C1C (centres undefined)	bovine MsrA act 8.9 | MsrA act confirm inactive
Nc1nc(=S)ss1	bovine MsrA act 38 | MsrA act confirm 28
O=C(O)C1CSC(CCc2ccccc2)N1 (centres undefined)	bovine MsrA act 7.8 | MsrA act confirm inactive
Cc1cc(C)n(CC(=O)N2CCc3ccccc32)c(=O)c1C#N	none
COc1ccc(C2CC(=O)C(c3cccc(OC)c3)=CN2Cc2ccccc2)cc1 (centres undefined)	none (no result: bovine MsrA act, PKA-R1A act, PKA-R2B act)
CCc1cc2c(-c3ccccc3)cc(=O)oc2cc1OC(=O)c1cccs1	bovine MsrA act 11 | MsrA act confirm inactive
CC(C)c1ccc(C(=O)CSc2ncn[nH]2)cc1	bovine MsrA act 14 | MsrA act confirm inactive
Cc1cccc(C)c1-n1nnnc1C1(C)CCC(=O)N1Cc1ccco1 (centres undefined)	none (no result: PKA-R1A act, PKA-R2B act)
CC(=O)Nc1nc(-c2ccc(Cl)cc2)nc(C)c1C(C)=O	bovine MsrA act 8.9 | MsrA act confirm inactive
CN(C)Cc1ccccc1	none (no result: bovine MsrA act, PKA-R1A act, PKA-R2B act)
Cc1ccc(C2c3c(n[nH]c3C)C(=O)N2c2ccccc2)cc1 (centres undefined)	none (no result: bovine MsrA act, PKA-R1A act, PKA-R2B act)
Cc1cc(N2CCN(CC(C)(C)O)C[C@H]2C)ccc1N1CCN(Cc2ccccc2)[C@H](C)C1	none (no result: bovine MsrA act, PKA-R1A act, PKA-R2B act)
COc1ccc(C)cc1N(C(=O)c1ccccc1F)c1nc2ccccc2s1	bovine MsrA act 13 | MsrA act confirm inactive

Bioassay records deposited in PubChem by The Scripps Research Institute Molecular Screening Center.
